# Results published in paper PMC7826789 (International Journal of Molecular Sciences, 2021).
# Experiments:
# Conditions in all cases: Compound Concentration (nM):1000
# AAK1 = test system: AAK1
# [1] = test system: ABL1(E255K)-phosphorylated
# [2] = test system: ABL1(F317I)-nonphosphorylated
# [3] = test system: ABL1(F317I)-phosphorylated
# [4] = test system: ABL1(F317L)-nonphosphorylated
# [5] = test system: ABL1(F317L)-phosphorylated
# [6] = test system: ABL1(H396P)-nonphosphorylated
# [7] = test system: ABL1(H396P)-phosphorylated
# [8] = test system: ABL1(M351T)-phosphorylated
# [9] = test system: ABL1(Q252H)-nonphosphorylated
# 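Note: KINOMEscan scanMAX binding as percent activity remaining versus control; lower means stronger binding.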
SMILES,Percent Control (AAK1) [%],Percent Control [1] [%],Percent Control [2] [%],Percent Control [3] [%],Percent Control [4] [%],Percent Control [5] [%],Percent Control [6] [%],Percent Control [7] [%],Percent Control [8] [%],Percent Control [9] [%]
NS(=O)(=O)c1ccc(N/N=C2\C(=O)Nc3ccc(C(=O)NCc4ccncc4)cc32)cc1 [GW300657X],29,79,85,81,92,54,63,82,91,78
COc1ccc2cc(-c3c(-c4ccncc4)nc(-c4ccc(S(C)(=O)=O)cc4C)n3C)ccc2c1 [SB-633825],83,80,100,65,83,74,58,78,81,63
CCS(=O)(=O)c1ccc(OC)c(Nc2ncc(-c3cccc(OC)c3)o2)c1 [GW580509X],100,5,90,40,45,6.2,1.4,7.9,6.5,6.8
Cc1cc(O)cc(C)c1/C=C/c1cncc(C(N)=O)c1 [GW435821X],100,6.8,90,32,37,9,4.9,14,15,7.9
CN(C)CCNC(=O)Nc1ccc(N(C)c2ccnc(Nc3ccc(CS(C)(=O)=O)cc3)n2)cc1.Cl [GW830900A],20,82,93,84,91,84,38,82,73,47
O=C1Nc2ccc(C(=O)c3ccco3)cc2C1=Cc1cc(Cl)c(O)c(Cl)c1 [GW406108X],30,68,89,79,100,71,60,87,70,71
O=C(Nc1n[nH]c2nc(-c3ccc(O)cc3)c(Br)cc12)C1CC1 [SB-725317],79,26,100,80,100,100,1.9,28,33,7
COc1cc(C=NNc2ncnc3c2cnn3-c2ccccc2)ccc1O [GW513184X],91,15,92,92,100,91,4.7,26,25,8.4
COc1ccc2c(-c3ccnc(Nc4cccc(OC(F)(F)F)c4)n3)cnn2n1 [GW810372X],69,100,100,100,100,100,87,100,97,98
Cl.c1ccc(Cc2nc3ccc(Nc4ncnc5ccccc45)cc3[nH]2)cc1 [GR269666A],100,100,100,88,100,92,86,100,100,98
COc1cc2ncn(-c3cc(O[C@H](C)c4ccccc4Cl)c(C(N)=O)s3)c2cc1OC [GSK237701A],29,81,100,86,92,71,20,78,56,46
COc1ccccc1-c1cc(/C=C2\C(=O)Nc3ncc(Br)cc32)cc(Br)c1O [GW442130X],87,83,100,100,100,100,48,85,100,94
COc1ccc2[nH]c3c4[nH]c5ccc(OC)cc5c4c4c(c3c2c1)C(=O)NC4=O [GW296115X],53,64,87,73,84,75,34,65,68,28
CC1=C(C(=O)Nc2ccc3[nH]ncc3c2)C(c2ccc(Cl)c(Cl)c2)CC(=O)N1 (stereo not drawn) [GSK299115A],73,96,100,72,75,74,79,95,87,75
CN1CCN(C(=O)c2ccc(NC(=O)Nc3ccc(N(C)c4ccnc(Nc5ccc(CS(C)(=O)=O)cc5)n4)cc3)cc2)CC1.Cl [GW830263A],19,38,96,69,51,34,1.4,32,20,6.1
Cl.O=S1CCN(Cc2ccc(-c3ccc4ncnc(Nc5ccc(OCc6ccccc6)c(F)c5)c4c3)o2)CC1 [GW576924A],100,100,100,96,100,70,99,100,100,100
COc1cccc(-n2ncc3c(N/N=C/c4ccncc4)ncnc32)c1 [GW784752X],85,1.5,100,78,98,24,0,1.5,0,0
COc1ccc(COc2ccc(Cc3cnc(N)nc3N)cc2OC)cc1 [GW632580X],94,75,99,95,100,93,88,86,85,88
COc1cc(/C=N/Nc2ncnc3[nH]ncc23)ccc1O [GW578748X],34,0.8,100,37,56,23,0,1.3,0,0
CN(C)c1cc2c(Nc3ccc4c(cnn4Cc4ccccc4)c3)ncnc2cn1 [GW282974X],75,59,84,91,99,50,,63,100,48

SMILES,Percent Control (AAK1) [%],Percent Control [1] [%],Percent Control [2] [%],Percent Control [3] [%],Percent Control [4] [%],Percent Control [5] [%],Percent Control [6] [%],Percent Control [7] [%],Percent Control [8] [%],Percent Control [9] [%]
COc1cc(C)c(N(C)C(=O)CN(C)C)cc1Nc1nc(Nc2cccc(F)c2C(N)=O)c2cc[nH]c2n1 [GSK2219385],94,95,55,97,100,56,51,99,100,62
COc1cccc(-c2c[nH]c3c(N/N=C/c4ccncc4)ncnc23)c1 [GW814408X],69,0.7,100,66,61,19,0,0.2,0.3,0
CC1=C(C(=O)Nc2ccc3[nH]ncc3c2)C(c2ccc3ccccc3c2)CC(=O)N1 (stereo not drawn) [GSK270822A],81,83,100,67,87,68,59,86,80,50
Cl.O=C(Nc1ccc(Oc2ccc3[nH]c(NC(=O)c4ccccc4)nc3c2)cc1)Nc1cc(C(F)(F)F)ccc1F [GW709042A],100,83,43,76,26,80,9.9,67,62,8
NS(=O)(=O)c1ccc(N/N=C2\C(=O)Nc3ccc(Cl)cc32)cc1 [GW280670X],94,100,99,96,100,100,81,100,100,81
COc1cc2ncnc(Nc3ccc4c(cnn4Cc4ccccc4)c3)c2cc1OC.Cl [GW282449A],100,100,100,81,93,60,80,100,100,96
NS(=O)(=O)c1ccc(N/N=C2\C(=O)Nc3ccc(C(=O)NCCc4c[nH]cn4)cc32)cc1 [GW300660X],100,100,100,77,98,100,93,100,100,99
NS(=O)(=O)c1ccc(N/N=C2\C(=O)Nc3ccc(-c4cnco4)cc32)cc1 [GW276655],14,63,69,59,75,74,58,83,92,85
Cl.O=C(O[C@H]1CN[C@H](C#Cc2cc3ncnc(Nc4ccc5c(cnn5Cc5ccccc5)c4)c3s2)C1)N1CCOCC1 [GSK200398A],87,88,89,85,100,52,80,90,100,84
COc1cc(N2CCN(C(C)C)CC2)ccc1Nc1nc(Nc2ccc(F)cc2C(=O)NC[C@@H](O)CO)c2cc[nH]c2n1 [GSK1392956A],64,100,100,87,95,49,97,100,97,100
CCc1ccc(Oc2nccc(-c3c(-c4ccc(F)cc4)ncn3C3CCNCC3)n2)cc1 [SB-242719],100,63,87,80,100,98,77,67,98,68
Nc1ncnc2occ(-c3ccc(NC(=O)Nc4cc(C(F)(F)F)ccc4F)cc3)c12 [GW770249X],96,78,67,61,7.8,54,2.9,72,45,0
Cl.O=C(Nc1ccc(Oc2ccc3[nH]c(NC(=O)c4ccco4)nc3c2)cc1)Nc1cc(C(F)(F)F)ccc1F [GW683134A],100,39,20,53,6.8,54,0.7,20,22,5.5
CC(C)COC(=O)c1ccc2c(c1)/C(=C/Nc1ccc(S(N)(=O)=O)cc1)C(=O)N2 [GW416981X],26,100,100,83,100,100,75,100,100,95
CCn1c(-c2nonc2N)nc2c(C#CC(C)(C)O)nc(OCCNC)cc21.Cl [GSK949675],100,98,100,100,100,100,85,93,100,100
CCS(=O)(=O)c1ccc(OC)c(Nc2ncc(-c3cccc(F)c3)o2)c1 [GW621970X],100,6.7,98,51,47,5.4,1.1,9.3,6.6,4.5
COC(=O)Nc1nc2ccc(Oc3ccc(NC(=O)Nc4cc(C(F)(F)F)ccc4F)cc3)cc2s1.Cl [GW693917A],100,28,4.5,36,3.6,14,0,15,12,0
C[C@@H](Oc1cc(-n2cnc3ccc(OC4CCN(C)CC4)cc32)sc1C(N)=O)c1ccccc1Cl [GSK579289A],62,44,52,87,100,78,43,56,80,46
NS(=O)(=O)c1ccc(Nc2ncc(-c3ccccc3)o2)cc1 [GW572399X],94,81,99,87,86,100,35,87,83,78
C/C(Nc1ccc(S(N)(=O)=O)cc1)=C1/C(=O)Nc2ccccc21 [GW335962X],67,82,88,83,100,89,72,91,82,76
